About 83,000 compounds went through this panel and 20% of them were active in at least one assay; those are over-represented in the sample as a whole.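 Activity criterion: percent growth below 10, measured after cells in 96-well plates were exposed to a single compound concentration for 48 hours.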 Unmarked numbers belong to inactive results. Calls of active or inactive are those of the source.
Columns and labels:
Assay in all cases: NCI-60 one-dose screen, 48 h (100 = growth as untreated, 0 = no growth, -100 = all killed)
Settings in all cases: 10 µM unless noted
NCI-H23 lung = tested on: NCI-H23 lung
NCI-H226 lung = tested on: NCI-H226 lung
NCI-H322M lung = tested on: NCI-H322M lung
HOP-62 NSCLC = tested on: HOP-62 NSCLC
NCI-H460 lung = tested on: NCI-H460 lung
HOP-92 NSCLC = tested on: HOP-92 NSCLC
NCI-H522 lung = tested on: NCI-H522 lung
A549/ATCC NSCLC = tested on: A549/ATCC NSCLC
786-0 renal = tested on: 786-0 renal
COLO 205 colon = tested on: COLO 205 colon

Compound	growth (NCI-H23 lung)	growth (NCI-H226 lung)	growth (NCI-H322M lung)	growth (HOP-62 NSCLC)	growth (NCI-H460 lung)	growth (HOP-92 NSCLC)	growth (NCI-H522 lung)	growth (A549/ATCC NSCLC)	growth (786-0 renal)	growth (COLO 205 colon)
C[C@@]1(CCC#N)[C@H]2CC[C@@H]3[C@H]4[C@H](C(=O)/C=C/c5cccnc5)CC[C@]4(C#N)CC[C@@]3(C)[C@]2(C)CC[C@H]1C(=O)/C=C/c1cccnc1	62.8%	65.5%	97.7%	73.2%	75.2%	80.7%	37.9%	71.9%	77.9%	71.7%
COc1ccc(/C=C/c2c(C(=O)/C=C/c3ccc(F)cc3)c(C)nc3ccccc23)cc1	47.8%	67.3%	82.7%	57.5%	15.9%	73.5%	43.9%	91.6%	65.4%	79.8%
CCOc1ccccc1-n1c(CN2CCN(C(=O)COc3ccc(CNCCCCCCN4C5CCCC4CC(OC(=O)Nc4cc(C)ccc4OC)C5)cc3)CC2)nc2ccccc2c1=O (stereo not given)	-82.6% (active)	-73.5% (active)	-98.1% (active)	-92% (active)	-90.9% (active)	-90.2% (active)	-86.7% (active)	-88.2% (active)	-89.6% (active)	-85.1% (active)
COc1cc2nc(Cl)nc(Nc3ccc(S(=O)(=O)Nc4nccs4)cc3)c2cc1OC	101%	91.9%	102%	92%	106%	118%	91.3%	102%	101%	110%
NS(=O)(=O)c1cnccc1Oc1cccc2cccnc12	90.9%	97.3%	99.6%	86.8%	108%	78.4%	95.7%	94.6%	97.7%	103%
COc1ccc(-c2cc(-c3ccc(Nc4nc(Nc5ccc(Cl)cc5)nc(Nc5ccc(Cl)cc5)n4)cc3)nc(N)c2C#N)cc1	30%	9.85% (active)	113%	86.8%	57.6%	-53.8% (active)	83.4%	37%	41.6%	5.26% (active)
COc1ccc(-c2nc3c(c(=O)n2C(C)=O)C(c2ccc(Cl)cc2)c2sc4c(Cl)cccc4c2O3)cc1 (stereo not given)	3.67% (active)	15.8%	-5.66% (active)	-5.72% (active)	-10.8% (active)	-15.7% (active)	-45.6% (active)	-55% (active)	-50.1% (active)	-62.3% (active)
Nc1cc2c3c(cccc3c1)C(=O)N(CCN1CCCC1)C2=O	39.5%	-7.42% (active)	54.5%	44.4%	2.15% (active)	27.5%	29.3%	14.8%	46.4%	14%
O=c1c2cc(F)ccc2sc2c(Nc3cccnc3)nc3ccccc3c12	78.8%	90.5%	88.8%	96.1%	68.5%	75.1%	94.3%	73.7%	86.9%	85%
Cn1c2c(c3ccc(Cl)c(Cl)c31)C(C#N)C1(CCNCC1)NC2=O (stereo not given)	72.6%	44.1%	55.3%	23.8%	18.3%	21.9%	47.3%	31.2%	54.5%	-76.6% (active)
COc1cc2ncn3c(=O)c4c5c(sc4nc3c2cc1OC)CCCC5	91.4%	93.8%	96.9%	89.8%	100%	115%	80.1%	96.4%	105%	106%
CC(=O)c1ccc(NCC(=O)Nc2ccccn2)cc1	96.4%	91.3%	103%	98.7%	104%	103%	107%	104%	102%	103%
Cc1ccc(-n2c(-c3ccccc3)c(-c3ccccc3)c3c(SCC(=O)n4[nH]c(N)cc4=O)ncnc32)cc1	90.8%	88.8%	101%	87.6%	103%	74.7%	79.6%	92.5%	96.6%	94.4%
O=C(Nc1cccc(C(F)(F)F)c1)Nc1cccc(C(F)(F)F)c1	1.97% (active)	-1.66% (active)	16.7%	-1.14% (active)	5.08% (active)	-16.2% (active)	-35% (active)	-1.94% (active)	8.34% (active)	-85.2% (active)
COc1ccc(OC)c(-c2c(C#N)c(-c3ccc(Cl)cc3)nc3c2c(-c2ccccc2)nn3-c2ccccc2)c1	102%	98.3%	95.7%	99.3%	103%	101%	86%	98.4%	98.1%	104%
COc1ccccc1NC(=O)N/C(N)=N/c1nc2ccccc2s1	33%	63.4%	41.6%	32.7%	10.1%	62.1%	4.23% (active)	25.1%	40.2%	-3.41% (active)
O=C1Nc2ccccc2/C1=C/c1cn(C(=O)c2ccc(Cl)cc2)c2ccccc12	90.8%	92.3%	127%	111%	107%	99.3%	85.6%	101%	111%	58.2%
O=C(NCCCNc1cc(-c2cn(-c3ccccc3)nc2-c2cccc(O)c2)ccn1)c1ccc(F)cc1	42%	58.9%	62.8%	26.2%	27.9%	14.4%	9.35% (active)	16.1%	-49.4% (active)	-59.1% (active)

Reference: PubChem BioAssay (NCI)
